# Experimental data: PubChem BioAssay (NCATS)
# Records with an inconclusive call do not appear. A number with no mark means an inactive call. Active and inactive are the calls of the source. The call rests on the fitted dose curve; in most records, active means well fitted inhibition curve with a large enough effect; inconclusive means small, poorly fitted or top-dose-only effect; inactive means flat fitted curve, though single readings scatter.
# Legend:
# KB-3-1 = assay: Cytotoxic Profiling of Annotated Libraries Using Quantitative High-Throughput Screening (AID 1296008); details: Five cell lines viability, CellTiter-Glo ATP luminescence, 48-72 h; max response: hits give low values; further: nearly all actives have a fitted effect of over 60% in size
# Method in brief: (§1)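 Cytotoxicity was measured as CellTiter-Glo ATP luminescence, read after 10 min at room temperature. Compound treatment of the cells lasted 48 or 72 hr at 37 degrees Celsius in a qHTS format.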
# NIH3T3 = assay: as above; details: Five cell lines viability, CellTiter-Glo ATP luminescence, 48-72 h; max response: hits give low values
# Method in brief: as §1
# On the % scale 0 is the no-effect control and ±100 the full control effect.
Structure (SMILES),max response (KB-3-1) [%],max response (NIH3T3) [%],outcome (KB-3-1)
CCCOc1ccc(CCc2nc3cc(-c4c(C)noc4C)ccc3n2CCN2CCOCC2)cc1,-3.99,-3.98,–
O=C(CO)[C@@H](O)[C@H](O)[C@H](O)CO,-8.15,–,–
CCC/C=C/c1cc2c(C=O)c(O)c(CC=C(C)C)cc2o1,3.3,-11.8,–
C=C1C(=O)O[C@@H]2C[C@H](C)[C@@H]3CC(=O)[C@H](O)[C@@]3(C)C[C@H]12,–,-22.8,inactive
